biological target: Albumin (Bos taurus) (UniProt P02769); experiment: compounds binding labelled BSA control protein – biochemical, small-molecule microarray, Alexa647 label, 635/667 nm fluorescence, artefact control for SMM control protein annotation, profiling panel (AID 1118); conditions: BSA-A647 binding, fluorescence 635 nm, higher = more signal;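 note: score merges 667 nm emission intensity and signal-to-noise per printed compound spot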
Sequence (P02769 whole entry, looked up): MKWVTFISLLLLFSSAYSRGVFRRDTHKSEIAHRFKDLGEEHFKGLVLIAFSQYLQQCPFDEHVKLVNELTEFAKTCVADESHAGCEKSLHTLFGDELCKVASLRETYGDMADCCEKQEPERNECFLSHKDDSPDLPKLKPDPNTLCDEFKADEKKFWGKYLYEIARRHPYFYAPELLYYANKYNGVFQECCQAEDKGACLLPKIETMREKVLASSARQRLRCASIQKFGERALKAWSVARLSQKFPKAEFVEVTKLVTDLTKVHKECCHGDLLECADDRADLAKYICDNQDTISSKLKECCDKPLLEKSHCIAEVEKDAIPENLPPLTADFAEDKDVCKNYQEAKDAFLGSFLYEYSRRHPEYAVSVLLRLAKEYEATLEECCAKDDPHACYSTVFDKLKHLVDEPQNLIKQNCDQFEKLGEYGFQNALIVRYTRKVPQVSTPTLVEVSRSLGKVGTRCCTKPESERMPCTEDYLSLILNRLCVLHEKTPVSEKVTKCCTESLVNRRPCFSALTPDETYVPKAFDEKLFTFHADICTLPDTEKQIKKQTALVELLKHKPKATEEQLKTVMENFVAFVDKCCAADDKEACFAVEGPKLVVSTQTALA

SMILES	composite z-score
COC(=O)[C@@]1(Cc2ccc(OC)cc2)[C@H]2c3cc(C(=O)N4CCCC4)n(Cc4ccsc4Br)c3C[C@H]2CN1C(=O)c1ccccc1	0.885
CCOC(=O)C[C@H]1[C@H](OC(=O)Cc2ccc3c(c2)OCO3)[C@@H](NC(=O)c2ccc(-c3ccccc3)cc2)c2cc(OCCCO)ccc2N1C(=O)c1ccc2ccccc2n1	0.238
COC(=O)[C@@]1(Cc2ccc(F)cc2)[C@H]2c3cc(C(=O)N(C)C)n(CC4CC4)c3C[C@H]2CN1C(=O)c1ccccc1	1.02
CCCCC(=C=CC[C@@H](O)c1ccccc1OCCO)CCO	0.694
COc1ccc([Si](C)(C)[C@@H]2[C@@H](CCO)O[C@]3(C(=O)N(Cc4ccc(N5C(=O)COc6ccccc65)cc4)c4ccccc43)[C@H]2C)cc1	0.671
CC1CC/C=C\[C@H]2OC34C=CCN(Cn5nnc6ccccc65)C(=O)[C@H]3N(C(CO)C(C)C)C(=O)[C@@H]4C2C(=O)O1 (some centres undefined)	0.568
CCCCN1CC=CC23O[C@@H]4/C=C\CCC(C)OC(=O)C4[C@H]2C(=O)N(CCCCCO)[C@@H]3C1=O (some centres undefined)	-1.05
O=C1C[C@]2(c3ccc([N+](=O)[O-])cc3)C(=O)N(CCN3CCOCC3)c3cc(CO)ccc3[C@H]2N1C1CCCCC1	0.883
O=C(O)[C@@]1(CCS(=O)(=O)c2ccccc2)COC(c2ccc(OCCCO)cc2)=N1	-0.344
COc1ccc(C(O)C2C=CC3C(=O)N(c4ccccc4)C(=O)C3N2Nc2ccc(C(C)C)cc2)cc1OCc1ccccc1 (centres undefined)	0.895
CC(C)C(=C=CC[C@@H](O)c1ccccc1OCCO)CCO	0.0824
CN(C)C(=O)[C@]1(Cc2ccccc2CN=[N+]=[N-])N=C(c2ccc(OCCCO)cc2)O[C@@H]1c1ccccc1CN=[N+]=[N-]	0.933
COc1ccc(C(=O)Nc2cccc(CN3C(=O)[C@]4(O[C@H](CCO)[C@@H]([Si](C)(C)c5ccc(OC)cc5)[C@@H]4C)c4ccccc43)c2)cc1	0.0296
CCCCCC1=C2CNC(CCC)(C(=O)OC)C=C2C(C)C1=O (centres undefined)	0.912
CCOC(=O)C[C@H]1[C@H](OC(=O)c2cc3ccccc3oc2=O)[C@@H](NC(=O)Cc2ccc(OC)cc2)c2cc(OCCCO)ccc2N1C(=O)c1ccccc1	0.722
COc1ccc([C@H]2C[C@H]3C(Br)=C[C@@H]2C(=O)[C@]32CO2)cc1	-1.13
CCOC(=O)C1=CCC(c2ccccc2)N(S(=O)(=O)CC[Si](C)(C)C)C1 (centres undefined)	-0.149
O=C1NCC(=O)N2[C@@H]1C[C@@H](C(=O)O)[C@H]2c1cccc(OCCO)c1	-0.175
COCCOC(=O)N1C(=O)[C@@]2(c3cc(C#CC4=CCCCC4)ccc31)[C@H](C(=O)N1CCc3cc(OC)c(OC)cc3C1)[C@H]1C(=O)O[C@H](c3ccccc3)[C@H](c3ccccc3)N1[C@@H]2c1ccc(OCCO)cc1	0.448
O=C(NCC(F)(F)F)[C@@H]1c2ccccc2C(=O)N(C2CCCCC2)[C@H]1c1ccc(CO)cc1	0.558
CC(C)OC(=O)C=C1C[C@@H](c2ccccc2C(F)(F)F)O[C@@H](c2ccccc2C(F)(F)F)O1	0.629
COc1ccc([Si](C)(C)[C@H]2[C@H](CC(=O)N3Cc4ccccc4C[C@H]3CO)O[C@@]3(C(=O)N(Cc4ccc(N5CCC5=O)cc4)c4ccccc43)[C@@H]2C)cc1	0.402
C=CCC(OC(C)=O)[C@@H]1[C@@H](N(Cc2cccc3ccccc23)C(=O)c2ccc(-c3ccccc3)cc2)c2cc(OCCCO)ccc2N1C(=O)Cc1ccc(OC)cc1 (some centres undefined)	0.173
COc1ccc(CCNC(=O)[C@@H]2c3ccccc3C(=O)N(C3Cc4ccccc4C3)[C@H]2c2ccc(CO)cc2)cc1	0.397
C=CCNC(=O)[C@H]1[C@@H]2C(=O)O[C@@H](c3ccccc3)[C@@H](c3ccccc3)N2[C@@H](c2ccc(O)cc2)[C@]12C(=O)N(C(=O)OCCOC)c1ccc(C#CCNC(N)=O)cc12	-0.213
C=CCC(OC(C)=O)[C@@H]1[C@@H](N(Cc2ccc(-c3cccc(C(F)(F)F)c3)o2)C(=O)Cc2ccc(F)cc2)c2cc(OCCCO)ccc2N1C(=O)Cc1ccc(OC)cc1 (some centres undefined)	-0.0141
Cc1ccc(S[C@]2(C(=O)NCC(F)(F)F)CC(=O)N(C(C)C)[C@@H]2c2ccc(CO)cc2I)cc1	-0.667
O=C1NC(=O)C2C1C=CC(C(O)c1ccccc1)N2Nc1ccc(Cl)cc1Cl (centres undefined)	0.885
COc1ccc([Si](C)(C)[C@H]2[C@H](CCO)O[C@@]3(C(=O)N(C)c4c(Br)cc(C)cc43)[C@@H]2C)cc1	-0.094
